Inconclusive results are not listed. The source made the active and inactive calls. How the source made its calls, unless noted: active means hit-call score of the fitted dose curve at least 0.9, where 1 is the maximum; inactive means score below 0.9.

Our source for the outcome and AC50 values is PubChem BioAssay (EPA / NIEHS).

Assay [1] deals with Glucocorticoid receptor (Homo sapiens) (UniProt P04150). Nature of the assay: ATG_GR_TRANS: Attagene TRANS-FACTORIAL HepG2 Assay for human Glucocorticoid Receptor (GR) (AID 2282978; active means hit-call score of the fitted dose curve at least 0.9, where 1 is the maximum;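 further: activators score as hits since higher reporter transcript over DMSO is fitted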). To be noted: HepG2 Attagene TRANS GR reporter, mRNA transcription. The essentials: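 HepG2 cells transiently transfected with GAL4-UAS reporter units and exogenous GR-Gal4 chimera, dosed 24 h. Reporter mRNA by RT-PCR, FAM labeling, HpaI digest and capillary electrophoresis; gain-of-signal fit versus DMSO.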

The target of assay [2] is Bile acid receptor (Homo sapiens) (UniProt Q96RI1). Nature of the assay: ATG_FXR_TRANS: Attagene TRANS-FACTORIAL HepG2 Assay for Farnesoid X Receptor (FXR) (AID 2282979; active means hit-call score of the fitted dose curve at least 0.9, where 1 is the maximum;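 further: hits raise reporter mRNA above DMSO so AC50 marks FXR activation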). To be noted: HepG2 Attagene TRANS FXR-GAL4 reporter transcription. The essentials: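 Chimeric FXR-GAL4 activity in transiently transfected human HepG2 liver cells is scored as induction of reporter mRNA after 24 h of dosing. Detection uses RT-PCR with fluorescent labelling and capillary electrophoresis, with DMSO serving as baseline.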

Assay [3] can be described thus: ATG_M_06_TRANS: Attagene TRANS-FACTORIAL HepG2 Assay for M06 Transcription Factor (Internal Marker) (AID 2282983; active means hit-call score of the fitted dose curve at least 0.9, where 1 is the maximum). To be noted: HepG2 Attagene TRANS M06 internal marker reporter. In a few lines: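 Measured by capillary electrophoresis of fluorescently labelled RT-PCR products, this endpoint reflects reporter mRNA in HepG2 cells harbouring exogenous NR-GAL4 reporter constructs after 24 h exposure, with DMSO as baseline.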

In assay [4] the target is Transcriptional activator Myb (Homo sapiens) (UniProt P10242). Put plainly: ATG_Myb_CIS: Attagene CIS-FACTORIAL HepG2 Assay for human Myeloblastosis (Myb) Proto-Oncogene Transcription Factor (AID 2282986). The conditions noted are these: HepG2 Attagene CIS-FACTORIAL Myb reporter transcription; actives raise or lower the signal. In a few lines: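 Transiently transfected HepG2 cells carrying a multiplexed cis-promoter reporter set report endogenous Myb activity after 24 h compound exposure. Reporter mRNA is read by RT-PCR with capillary electrophoresis of fluorescent products, fitted bidirectionally against DMSO.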

Assay [5] addresses Nuclear respiratory factor 1 (Homo sapiens) (UniProt Q16656). Nature of the assay: ATG_NRF1_CIS: Attagene CIS-FACTORIAL HepG2 Assay for human Nuclear Respiratory Factor 1 (NRF1) Orphan Gene (AID 2282987). The conditions noted are these: HepG2 NRF1 cis-element reporter, Attagene multiplex; actives raise or lower the signal. The essentials:
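HepG2 cells transiently transfected with multiple cis-regulated reporter units, exposed 24 h. Reporter mRNAs measured by RT-PCR, fluorescent labelling, HpaI digestion and capillary electrophoresis; bidirectional fitting against DMSO.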

A short description of assay [6]: ATG_NFI_CIS: Attagene CIS-FACTORIAL HepG2 Assay for human Nuclear Factor I (NFI) (AID 2282989). The conditions noted are these: HepG2 cis-regulatory reporter, NFI response element transcription; actives raise or lower the signal. The essentials: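 Read-out: reporter mRNA via RT-PCR plus capillary electrophoresis with fluorescence detection. Transiently transfected HepG2 (endogenous TF activity on cis promoters), 24 h compound exposure; gain or loss of signal fitted against DMSO.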

Assay [7] deals with Myc proto-oncogene protein (Homo sapiens) (UniProt P01106). Nature of the assay: ATG_Myc_CIS: Attagene CIS-FACTORIAL HepG2 Assay for human Myelocytomatosis (Myc) Proto-Oncogene Transcription Factor (AID 2282990). The conditions noted are these: HepG2, Attagene cis-reporter transcription factor activity; actives raise or lower the signal. In a few lines:
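Read-out: fluorescent reporter mRNA fragments resolved by capillary electrophoresis after RT-PCR. Human HepG2 liver cells carried transfected cis-element reporter units and were dosed for 24 h. Gain or loss of signal fitted relative to DMSO baseline.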

The nature of assay [8]: ATG_NF_kB_CIS: Attagene CIS-FACTORIAL HepG2 Assay for human Nuclear Factor Kappa B (NF-kB) (AID 2282991). The conditions noted are these: HepG2 Attagene cis-factorial NF-kB reporter mRNA; actives raise or lower the signal. The essentials: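 HepG2 cells transfected with cis-promoter-driven reporter units, so endogenous transcription factor activity is measured. Reporter mRNA quantified 24 h after dosing by RT-PCR and capillary electrophoresis, with bidirectional fitting against DMSO.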

Assay [9] is described as follows: ATG_NRF2_ARE_CIS: Attagene CIS-FACTORIAL HepG2 Assay for human Nuclear Factor Erythroid 2 Related Factor 2 (NFR2) response to Antioxidant Response Elements (ARE) (AID 2282992).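 On AC50: reporter mRNA level measured by RT-PCR and capillary electrophoresis fluorescence.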 To be noted: HepG2 Attagene ARE/NRF2 reporter, transcription factor activity; actives raise or lower the signal. The essentials: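 Cis-factorial assay: transfected HepG2 reporter library, 24 h dosing, mRNA readout via RT-PCR/CE; DMSO-referenced bidirectional analysis.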

Assay [10] is described as follows: ATG_Oct_MLP_CIS: Attagene CIS-FACTORIAL HepG2 Assay for human Octamer-Binding Transcription Factor (Oct) (AID 2282993). The conditions noted are these: HepG2 Attagene cis-factorial Oct reporter, mRNA; actives raise or lower the signal. The essentials:
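Read-out: reporter mRNA via RT-PCR plus capillary electrophoresis of 6-FAM-labelled fragments. Transiently transfected HepG2, 24 h exposure, endogenous TF activity on cis elements. Gain or loss of signal fitted relative to DMSO.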

Assay [11] deals with Cellular tumor antigen p53 (Homo sapiens) (UniProt P04637). Put plainly: ATG_p53_CIS: Attagene CIS-FACTORIAL HepG2 Assay for human p53 Transcription Factor (AID 2282994). The conditions noted are these: HepG2 p53 cis-element reporter, Attagene mRNA; actives raise or lower the signal. In a few lines:
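Using HepG2 hepatoma cells carrying cis-acting multiplexed reporters, mRNA induction is detected after a 24 h exposure. Gain- and loss-of-signal responses are fitted relative to DMSO-treated cells.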

The target in assay [12] is Oxysterols receptor LXR-alpha (Homo sapiens) (UniProt Q13133). Nature of the assay: ATG_LXRa_TRANS: Attagene TRANS-FACTORIAL HepG2 Assay for human Liver X Receptor alpha (LXRa) (AID 2282980; active means hit-call score of the fitted dose curve at least 0.9, where 1 is the maximum). To be noted: HepG2 Attagene TRANS reporter, LXRa transactivation. The essentials:
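Transient HepG2 transfectants, 24 h dosing, RT-PCR/CE mRNA reporter quantitation; gain-of-signal vs DMSO.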

Assay [13] addresses Oxysterols receptor LXR-beta (Homo sapiens) (UniProt P55055). Nature of the assay: ATG_LXRb_TRANS: Attagene TRANS-FACTORIAL HepG2 Assay for human Liver X Receptor beta (LXRb) (AID 2282981; active means hit-call score of the fitted dose curve at least 0.9, where 1 is the maximum). To be noted: HepG2 Attagene TRANS GAL4-LXRb reporter, mRNA. The essentials:
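Gain-of-signal mRNA reporter endpoint, DMSO as negative control. Transiently transfected HepG2 cells carrying the NR-Gal4 chimera and GAL4-UAS reporter units were treated 24 h; transcripts quantified by RT-PCR and capillary electrophoresis fluorescence.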

The target in assay [14] is Hepatocyte nuclear factor 4-alpha (Homo sapiens) (UniProt P41235). Nature of the assay: ATG_HNF4a_TRANS: Attagene TRANS-FACTORIAL HepG2 Assay for human Hepatocyte Nuclear Factor 4 alpha (HNF4a) (AID 2282982; active means hit-call score of the fitted dose curve at least 0.9, where 1 is the maximum). To be noted: HepG2 HNF4a transactivation reporter, mRNA readout. In a few lines:
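Gain-of-signal mRNA induction, relative to DMSO vehicle, was read after 24 h compound treatment of HepG2 cells bearing transfected GAL4-UAS reporters. Detection used RT-PCR, 6-FAM primer extension and capillary electrophoresis.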

Assay [15] can be described thus: ATG_M_32_TRANS: Attagene TRANS-FACTORIAL HepG2 Assay for M32 Transcription Factor (Internal Marker) (AID 2282984; active means hit-call score of the fitted dose curve at least 0.9, where 1 is the maximum;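 further: transcript level of a background control reporter unit measured by RT-PCR and capillary electrophoresis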). To be noted: HepG2 Attagene TRANS M32 internal marker reporter. The essentials: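 Capillary electrophoresis of 6-FAM-labelled reporter fragments gives the signal; data fitted for gain over DMSO negative control. Source: HepG2 cells bearing transient multiple reporter transcription units, 24 h exposure.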

In assay [16] the target is Nuclear receptor subfamily 4 group A member 2 (Homo sapiens) (UniProt P43354). Nature of the assay: ATG_NURR1_TRANS: Attagene TRANS-FACTORIAL HepG2 Assay for human Nuclear Receptor Related Protein 1 (NURR1) (AID 2282985; active means hit-call score of the fitted dose curve at least 0.9, where 1 is the maximum). To be noted: HepG2 Attagene TRANS reporter, mRNA readout. In a few lines: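 HepG2 / transient MRTU transfection / 24 h compound exposure / RT-PCR + CE fluorescence of reporter mRNA / gain-of-signal vs DMSO.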

The nature of assay [17]: BSK_3C_TissueFactor: BioMAP Diversity Plus: 3C Assay for Tissue Factor Biomarker Activity (AID 2282997). To be noted: BioMAP 3C HUVEC, tissue factor biomarker readout; actives raise or lower the signal. In a few lines: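 Values derive from bidirectional curve fitting against DMSO of Tissue Factor ELISA signals, taken 24 h after dosing primary human umbilical vein endothelial cells.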

Assay [18] is described as follows: BSK_3C_uPAR: BioMAP Diversity Plus: 3C Assay for Urokinase-type plasminogen activator receptor (uPAR) Biomarker Activity (AID 2282998). To be noted: BioMAP 3C HUVEC, uPAR biomarker ELISA; actives raise or lower the signal. In a few lines: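 HUVEC primary cells; 24 h post-dose; uPAR by ELISA; gain or loss of signal fitted bidirectionally vs DMSO baseline.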

Hepatocyte nuclear factor 4-alpha (Homo sapiens), sequence (P41235 whole entry, looked up, the tested form may be a part): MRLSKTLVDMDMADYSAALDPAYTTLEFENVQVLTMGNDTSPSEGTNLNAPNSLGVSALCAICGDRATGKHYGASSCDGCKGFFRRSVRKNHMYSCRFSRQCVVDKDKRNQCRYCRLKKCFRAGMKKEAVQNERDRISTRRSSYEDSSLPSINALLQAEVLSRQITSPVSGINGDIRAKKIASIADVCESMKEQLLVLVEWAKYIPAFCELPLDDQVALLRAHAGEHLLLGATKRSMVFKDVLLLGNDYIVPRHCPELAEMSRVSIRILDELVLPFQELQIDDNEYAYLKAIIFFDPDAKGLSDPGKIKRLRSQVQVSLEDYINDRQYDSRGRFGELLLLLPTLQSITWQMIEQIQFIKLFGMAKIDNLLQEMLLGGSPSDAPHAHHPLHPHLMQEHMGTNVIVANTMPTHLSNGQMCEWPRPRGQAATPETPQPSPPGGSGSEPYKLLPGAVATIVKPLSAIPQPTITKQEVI
Cellular tumor antigen p53 (Homo sapiens), sequence (P04637 whole entry, looked up): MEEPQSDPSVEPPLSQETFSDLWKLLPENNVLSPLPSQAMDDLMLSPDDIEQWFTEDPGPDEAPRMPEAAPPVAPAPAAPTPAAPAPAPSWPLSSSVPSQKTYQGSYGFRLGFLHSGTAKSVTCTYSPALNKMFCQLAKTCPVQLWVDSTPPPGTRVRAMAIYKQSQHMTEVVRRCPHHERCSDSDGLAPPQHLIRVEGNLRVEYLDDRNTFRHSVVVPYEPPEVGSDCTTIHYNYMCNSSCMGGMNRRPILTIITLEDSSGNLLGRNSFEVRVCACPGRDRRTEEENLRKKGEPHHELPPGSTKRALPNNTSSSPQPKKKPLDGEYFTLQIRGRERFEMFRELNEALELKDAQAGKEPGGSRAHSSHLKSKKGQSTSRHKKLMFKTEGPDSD
Transcriptional activator Myb (Homo sapiens), sequence (P10242 whole entry, looked up): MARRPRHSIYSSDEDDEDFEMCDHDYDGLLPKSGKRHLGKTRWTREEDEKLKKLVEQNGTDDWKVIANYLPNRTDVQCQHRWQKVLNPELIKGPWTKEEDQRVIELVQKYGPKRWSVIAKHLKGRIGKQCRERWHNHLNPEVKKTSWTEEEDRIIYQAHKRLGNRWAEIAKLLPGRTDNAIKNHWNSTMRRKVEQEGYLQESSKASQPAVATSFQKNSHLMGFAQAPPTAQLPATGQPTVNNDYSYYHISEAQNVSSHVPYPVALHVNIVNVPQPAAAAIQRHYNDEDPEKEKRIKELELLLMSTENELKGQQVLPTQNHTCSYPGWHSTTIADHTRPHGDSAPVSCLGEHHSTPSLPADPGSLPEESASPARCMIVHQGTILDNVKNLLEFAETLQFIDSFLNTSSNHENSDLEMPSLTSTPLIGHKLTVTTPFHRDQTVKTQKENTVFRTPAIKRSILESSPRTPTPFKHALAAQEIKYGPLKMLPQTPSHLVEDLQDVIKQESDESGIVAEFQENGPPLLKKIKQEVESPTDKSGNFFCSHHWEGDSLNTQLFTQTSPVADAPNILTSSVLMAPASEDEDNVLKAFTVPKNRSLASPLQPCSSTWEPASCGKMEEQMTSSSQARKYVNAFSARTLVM
Nuclear respiratory factor 1 (Homo sapiens), sequence (Q16656 whole entry, looked up): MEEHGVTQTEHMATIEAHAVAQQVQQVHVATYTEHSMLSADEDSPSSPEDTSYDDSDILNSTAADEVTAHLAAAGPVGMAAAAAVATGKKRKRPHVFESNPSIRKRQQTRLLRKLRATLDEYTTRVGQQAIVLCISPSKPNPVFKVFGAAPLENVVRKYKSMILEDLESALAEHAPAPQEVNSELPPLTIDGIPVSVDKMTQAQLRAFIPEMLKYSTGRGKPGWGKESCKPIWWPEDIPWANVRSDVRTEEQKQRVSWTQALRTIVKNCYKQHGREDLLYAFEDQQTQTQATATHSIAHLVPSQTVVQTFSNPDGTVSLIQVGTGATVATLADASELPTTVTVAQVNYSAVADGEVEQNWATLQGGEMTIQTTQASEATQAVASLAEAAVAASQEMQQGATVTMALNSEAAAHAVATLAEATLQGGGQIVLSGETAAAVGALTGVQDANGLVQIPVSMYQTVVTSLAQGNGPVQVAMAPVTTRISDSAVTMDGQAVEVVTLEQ
Myc proto-oncogene protein (Homo sapiens), sequence (P01106 whole entry, looked up, the tested form may be a part): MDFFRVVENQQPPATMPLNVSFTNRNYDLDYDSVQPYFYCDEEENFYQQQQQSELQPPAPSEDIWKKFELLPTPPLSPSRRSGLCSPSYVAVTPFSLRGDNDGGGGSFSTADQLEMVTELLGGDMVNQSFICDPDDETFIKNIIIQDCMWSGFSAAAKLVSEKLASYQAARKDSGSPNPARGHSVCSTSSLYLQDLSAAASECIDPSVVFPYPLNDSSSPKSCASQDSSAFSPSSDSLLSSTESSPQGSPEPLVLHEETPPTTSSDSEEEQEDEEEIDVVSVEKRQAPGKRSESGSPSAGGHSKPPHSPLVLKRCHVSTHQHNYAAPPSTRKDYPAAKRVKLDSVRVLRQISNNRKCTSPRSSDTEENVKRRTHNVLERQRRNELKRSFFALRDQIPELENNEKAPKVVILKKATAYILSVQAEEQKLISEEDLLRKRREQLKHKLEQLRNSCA
Glucocorticoid receptor (Homo sapiens), sequence (P04150 whole entry, looked up, the tested form may be a part): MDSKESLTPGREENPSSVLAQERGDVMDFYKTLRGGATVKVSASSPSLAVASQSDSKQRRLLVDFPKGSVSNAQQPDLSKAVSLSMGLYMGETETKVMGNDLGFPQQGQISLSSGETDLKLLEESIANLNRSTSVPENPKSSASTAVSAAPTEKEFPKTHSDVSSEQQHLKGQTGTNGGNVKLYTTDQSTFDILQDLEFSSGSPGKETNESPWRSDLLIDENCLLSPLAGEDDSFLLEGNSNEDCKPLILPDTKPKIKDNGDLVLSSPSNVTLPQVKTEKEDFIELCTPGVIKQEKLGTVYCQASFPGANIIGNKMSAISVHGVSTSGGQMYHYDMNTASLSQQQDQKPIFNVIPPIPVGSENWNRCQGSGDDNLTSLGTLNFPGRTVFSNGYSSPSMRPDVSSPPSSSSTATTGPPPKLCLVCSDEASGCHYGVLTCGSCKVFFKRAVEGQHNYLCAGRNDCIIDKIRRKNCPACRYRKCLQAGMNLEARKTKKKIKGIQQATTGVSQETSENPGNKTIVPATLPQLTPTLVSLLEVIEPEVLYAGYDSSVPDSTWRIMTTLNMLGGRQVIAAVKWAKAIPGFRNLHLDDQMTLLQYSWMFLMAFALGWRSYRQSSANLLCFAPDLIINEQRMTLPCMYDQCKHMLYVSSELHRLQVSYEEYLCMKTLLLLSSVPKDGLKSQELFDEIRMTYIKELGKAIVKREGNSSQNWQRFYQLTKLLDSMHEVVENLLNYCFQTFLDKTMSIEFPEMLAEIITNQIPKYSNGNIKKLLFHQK
Nuclear receptor subfamily 4 group A member 2 (Homo sapiens), sequence (P43354 whole entry, looked up): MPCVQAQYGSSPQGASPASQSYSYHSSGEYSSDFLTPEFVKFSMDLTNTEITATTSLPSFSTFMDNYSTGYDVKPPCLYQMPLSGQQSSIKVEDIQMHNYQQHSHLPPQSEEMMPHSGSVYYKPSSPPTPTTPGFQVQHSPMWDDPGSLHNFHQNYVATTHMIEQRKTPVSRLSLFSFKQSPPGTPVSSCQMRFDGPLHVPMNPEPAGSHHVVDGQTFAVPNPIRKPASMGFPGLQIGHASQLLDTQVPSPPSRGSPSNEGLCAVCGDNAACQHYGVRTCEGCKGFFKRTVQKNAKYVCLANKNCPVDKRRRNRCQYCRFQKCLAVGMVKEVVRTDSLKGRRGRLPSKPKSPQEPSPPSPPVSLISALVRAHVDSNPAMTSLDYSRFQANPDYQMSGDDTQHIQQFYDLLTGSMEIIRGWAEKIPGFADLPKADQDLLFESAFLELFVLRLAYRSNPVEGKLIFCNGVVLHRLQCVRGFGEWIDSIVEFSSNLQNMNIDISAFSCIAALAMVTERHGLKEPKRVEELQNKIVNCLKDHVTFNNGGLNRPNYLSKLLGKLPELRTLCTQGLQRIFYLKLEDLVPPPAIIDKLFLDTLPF
Oxysterols receptor LXR-beta (Homo sapiens), sequence (P55055 whole entry, looked up, the tested form may be a part): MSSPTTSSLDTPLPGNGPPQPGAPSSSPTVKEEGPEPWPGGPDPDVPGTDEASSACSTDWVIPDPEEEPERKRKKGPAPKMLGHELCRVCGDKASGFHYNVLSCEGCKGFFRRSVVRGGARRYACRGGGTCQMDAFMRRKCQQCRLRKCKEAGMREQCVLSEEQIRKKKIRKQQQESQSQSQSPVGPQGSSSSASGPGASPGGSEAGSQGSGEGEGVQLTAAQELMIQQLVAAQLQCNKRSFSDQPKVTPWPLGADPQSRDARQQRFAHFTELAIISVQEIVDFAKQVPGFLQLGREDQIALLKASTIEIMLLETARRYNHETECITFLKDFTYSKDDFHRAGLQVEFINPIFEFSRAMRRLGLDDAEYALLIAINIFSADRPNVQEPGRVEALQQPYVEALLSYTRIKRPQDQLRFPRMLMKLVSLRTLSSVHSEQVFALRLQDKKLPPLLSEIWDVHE
Bile acid receptor (Homo sapiens), sequence (Q96RI1 whole entry, looked up, the tested form may be a part): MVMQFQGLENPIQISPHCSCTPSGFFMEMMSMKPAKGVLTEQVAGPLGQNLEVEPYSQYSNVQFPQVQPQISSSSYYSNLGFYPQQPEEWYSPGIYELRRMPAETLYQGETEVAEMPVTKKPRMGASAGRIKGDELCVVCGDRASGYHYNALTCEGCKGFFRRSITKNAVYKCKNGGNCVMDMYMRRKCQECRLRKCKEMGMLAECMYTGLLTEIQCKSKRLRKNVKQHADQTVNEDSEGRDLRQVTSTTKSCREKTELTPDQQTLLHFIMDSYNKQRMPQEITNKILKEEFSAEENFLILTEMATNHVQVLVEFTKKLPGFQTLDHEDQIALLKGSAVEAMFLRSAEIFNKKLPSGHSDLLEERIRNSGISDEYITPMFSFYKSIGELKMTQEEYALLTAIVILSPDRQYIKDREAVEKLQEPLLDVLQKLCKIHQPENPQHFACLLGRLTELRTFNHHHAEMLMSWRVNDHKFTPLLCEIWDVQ

For the molecule `CC(C)=CCCC(C)O` (stereo unspecified), the call in assay [1], in assay [2], in [3], in assay [4], in assay [5] and in [6] was inactive. The molecule was classed as inactive in assay [7], in assay [8], in assay [9] and in assay [10].
On to `CCCCCCCCCc1ccc(OCCO)cc1`, for which the result in assay [1], in assay [2], in assay [3], in assay [5], in [6] and in assay [7] was inactive. The outcome in assay [8] and in assay [11] was inactive. Besides, the AC50 is 17.6 µM (active) in assay [4] and 5.92 µM (active) in assay [9].
For the molecule `Cc1cc(=O)[nH]c(C(C)C)n1`, the result in assay [1], in [12], in assay [13], in [14], in assay [3] and in assay [15] was inactive. For the same molecule, the outcome in assay [16], in assay [4], in assay [5], in [6], in [7] and in [8] was inactive. Further, the molecule was called inactive in assay [9] and in assay [11].
`CC(=O)c1ccccc1N`: the molecule was classed as inactive in [1], in assay [14], in assay [3], in [4], in assay [5] and in assay [6]. Besides, the molecule was called inactive in assay [7], in assay [8], in assay [9], in assay [10] and in assay [11].
Regarding `O=C1C=CC(=O)N1c1ccc(Cc2ccc(N3C(=O)C=CC3=O)cc2)cc1`, the outcome in [1], in assay [12], in [14], in assay [16], in assay [4] and in assay [6] was inactive. For the same molecule, the result in [7], in assay [10] and in assay [11] was inactive. The AC50 is 60.1 µM (active) in [5]; 11.2 µM (active) in [8]; 33.4 µM (active) in assay [9]; 5.47 µM (active) in [17]; 5.81 µM (active) in assay [18].
Turning to `O=S(=O)(O)CCC(F)(F)C(F)(F)C(F)(F)C(F)(F)F`, the outcome in assay [1], in assay [13], in assay [3], in [4], in assay [5] and in assay [6] was inactive. Further, the molecule was called inactive in assay [7], in assay [8], in [9], in assay [10], in [17] and in [18].
